# Test results: PubChem BioAssay (Tox21)
# Results filed as inconclusive are left out. Values without a mark were called inactive. Calls of active or inactive are those of the source. The call rests on the fitted dose curve; in most records, active means well fitted activation curve with a large enough effect in the signal ratio in the repeat runs (not every such curve was filed as active); inconclusive means weak or mixed curves, or effect the other way; inactive means flat fitted curve, though single readings scatter; the % refers to the signal ratio.
# Assay: qHTS assay to identify small molecule agonists of the endoplasmic reticulum stress response signaling pathway (AID 1159516)
# Conditions: ESRE-bla HeLa, ER stress beta-lactamase reporter, 5 h; series mostly up to 61 µM; activation: at the top concentration
# Excerpt: National Center for Advancing Translational Sciences [NCATS]
# NIH Chemical Genomics Center [NCGC]
# U.S. Environmental Protection Agency [EPA]
# National Institutes of Environmental Health Sciences [NIEHS]
# National Toxicology Program [NTP]
# U.S. Food and Drug Administration [FDA]
# Endoplasmic Reticulum (ER) plays an important role in cellular signaling, protein folding/maturation, stress response, lipid biosynthesis, calcium storage and release etc. Under stress conditions, proteins in ER misfold or unfold, and leading to the expression of ER stress responsive genes. ER stress has been associated with a variety of pathophysiological conditions such as cancer, inflammation, neurodegenerative diseases, diabetes, ischemic heart disease etc. To identify the compounds that induce ER stress response, an ER stress reporter cell line, CellSensor ESRE-bla HeLa (Life Technologies, Carlsbad, CA) containing a beta-lactamase reporter gene under control of the Endoplasmic reticulum Stress Response Element (ESRE) was used to screen Tox21 10K compound library.
# Tox21 Assay Protocol Summary:
# ESRE-bla HeLa cells were dispensed at 1,500 cells/6 uL of assay medium per well into black wall/clear-bottom 1536-well plates using a Multidrop Combi (ThermoFisher Scientific, Waltham, MA) dispenser. After the assay plates were incubated at 37 C and 5% CO2 for an overnight, 23 nL of compounds dissolved in DMSO, positive controls or DMSO only was transferred to the assay plate by a Pintool station (Kalypsys, San Diego, CA). The assay plates were incubated at 37 C and 5% CO2 for 5 hr. One uL of LiveBLAzer B/G FRET substrate (Life Technologies) was added using a Flying Reagent Dispenser (Aurora Discovery, San Diego, CA) and the plates were incubated at room temperature for 2 hr. Fluorescence intensity (405 nm excitation, 460 nm and 530 nm emissions) was measured using an Envision plate reader (PerkinElmer, Shelton, CT).
# On the % scale 0 is the no-effect control and ±100 the full control effect.
SMILES,activation,outcome
CN1CCN(c2cc3c(cc2F)c(=O)c(C(=O)O)cn3-c2ccc(F)cc2)CC1,2.58%,
Nc1ccc(S(=O)(=O)Nc2ccnn2-c2ccccc2)cc1,-2.81% [at 28.5 µM],
CCOC(=O)CCC(C)=O,4.21%,
Cc1cc(O)cc2c1O[C@](C)(CCC[C@H](C)CCC[C@H](C)CCCC(C)C)CC2,5.58%,
COC(=O)CCSCCC(=O)OC,-0.824%,
NS(=O)(=O)c1ccc(C(=O)O)cc1,-0.369%,
Cc1ccc(=O)n(-c2ccccc2)c1,-0.492%,
O=C(c1ccccc1)C1CCCCC1,3.36%,
CC(=O)OCC(=O)[C@@]1(O)CC[C@H]2[C@@H]3CCC4=CC(=O)CC[C@]4(C)[C@H]3C(=O)C[C@@]21C,-1.55%,
N[C@@H](C(=O)N[C@@H]1C(=O)N2C(C(=O)O)=C(Cl)CS[C@H]12)c1ccccc1,4.99% [at 6.95 µM],
CC(C)NC(=O)NC(C)C,0.675%,
Nc1c2c(nc3ccccc13)CCCC2O (stereo not given),-0.608%,
CCn1nc(C(=O)O)c(=O)c2cc3c(cc21)OCO3,-2.16%,
C=C1CC[C@H]2C[C@@H]1C2(C)C,-1.8%,
Cc1nc2c([nH]1)c(=O)n(C)c(=O)n2Cc1ccco1,-4.9%,
CCC=O,0.349% [at 78.8 µM],
Cc1[nH]c(=O)c(C#N)cc1-c1ccc2nccn2c1,0.174%,
CO/N=C(/C(=O)N[C@@H]1C(=O)N2C(C(=O)OCOC(=O)C(C)(C)C)=C(C)CS[C@H]12)c1csc(N)n1,-2.97%,
CCN1CCC[C@H]1CNC(=O)c1cc(S(N)(=O)=O)ccc1OC,1.33%,
CO[Si](CCCOCC1CO1)(OC)OC (stereo not given),,inactive

SMILES,activation,outcome
NS(=O)(=O)c1cc(C(=O)O)cc(N2CCCC2)c1Oc1ccccc1,-1.63%,
C[C@](N)(Cc1ccc(O)cc1)C(=O)O,0.0819% [at 6.95 µM],
Cc1cccc(C)c1NC(=O)C(C)N (stereo not given),3.64%,
C[C@H](NC(CCc1ccccc1)C(=O)O)C(=O)N1CCC[C@H]1C(=O)O (stereo not given in full),-5.53%,
O=C(O)c1ccccc1OP(=O)(O)O,3.87%,
COC(=O)c1cc(C(=O)OC)cc(S(=O)(=O)O)c1,-2.88%,
CN1C(=O)N(C)C(O)C1O (stereo not given),5.08%,
N[C@H](C(=O)O)c1ccc(O)cc1,1.14% [at 28.5 µM],
CC/C=C\CC/C=C/C(OCC)OCC,-2.7%,
O=C(CCCN1CCN(c2ccccn2)CC1)c1ccc(F)cc1,0.482%,
CC(=O)OC/C=C(\C)CC/C=C(\C)CCC=C(C)C,-7.75%,
C=C(C)C(=O)OCCCCCCCC(C)C,0.101% [at 78.8 µM],
CN1N=C(C(N)=O)CCC1=O,0.135%,
CCOC(=O)c1ccc(C)cc1,-0.0618%,
COC(=O)NN,1.48% [at 78.8 µM],
CCCCCOC(=O)CCCCC,-0.692%,
COc1ccc2c(c1)CCCC2=O,1.44%,
OC(CCN1CCCCC1)(c1ccccc1)C1CC2C=CC1C2 (stereo not given),-1.54%,
COc1nc(N)nc2c1ncn2[C@@H]1O[C@H](CO)[C@@H](O)[C@@H]1O,2.18%,
O=C(O)CNC(=O)c1ccc([N+](=O)[O-])cc1,0.0978%,
